Several values for one entry are separate records, joined by “and”; a condition that tells them apart may be missing. Equal values may be shown once. Records with an inconclusive call do not appear. Where a call stands in place of a potency, no number is given. The source holds several records for some structures; these can differ, active in one and inactive in another. Activity calls are given as the source filed them. Unless noted, the call rests on the fitted dose curve; in most records, active means well fitted curve in the direction sought with a large enough effect in the repeat runs; inconclusive means weak or mixed curves; inactive means no such curve, though single readings can be large; an effect the other way counts as inactive or inconclusive.
Assays:
[1] = qHTS assay to identify aromatase inhibitors - cell viability counter screen (AID 743084);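 further: cells stimulated with testosterone during compound exposure; nearly all actives have a fitted effect of over 55% in size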
[2] = molecular target: Aryl hydrocarbon receptor (Homo sapiens) (UniProt P35869); test: qHTS assay to identify small molecule that activate the aryl hydrocarbon receptor (AhR) signaling pathway (AID 743085); further: nearly all actives have a fitted effect of over 15% in size; further: potency means the concentration at half of the fitted maximal effect;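 on activation: HG2L7.5c1 human HepG2 liver cells with stably integrated DRE-driven firefly reporter; series mostly up to about 70 µM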
Outline: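 Cell line HG2L7.5c1 (human hepatoma, 20× DRE-luc). Plated, 5 h 37C, compound/DMSO added, 24 h 37C. CellTiter-Fluor 30 min 37C → fluorescence; then ONE-Glo 30 min RT → luminescence.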

[3] = qHTS assay to identify small molecule that activate the aryl hydrocarbon receptor (AhR) signaling pathway - cell viability counter screen (AID 743086);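 further: HepG2 liver cells carrying the AhR DRE luciferase reporter; series mostly up to about 70 µM; nearly all actives have a fitted effect of over 45% in size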
Outline: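 Cytotoxicity counter screen: CellTiter-Fluor signal (30 min, 37 C) in 4000 HepG2 cells/well carrying the DRE-luciferase reporter, following 24 h compound exposure at 37 C.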

[4] = molecular target: Peroxisome proliferator-activated receptor gamma (Homo sapiens) (UniProt P37231); test: qHTS assay to identify small molecule agonists of the peroxisome proliferator-activated receptor gamma (PPARg) signaling pathway (AID 743094; active means well fitted activation curve with a large enough effect in the signal ratio in the repeat runs, not every such curve was filed as active; the % refers to the signal ratio)
Outline: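 GeneBLAzer PPARg UAS-bla HEK293H cells were plated, rested 5 h, then exposed to compounds for 17 h at 37C. Beta-lactamase activity was read by LiveBLAzer B/G FRET substrate fluorescence after 1 h at room temperature.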

[5] = qHTS assay to identify small molecule antagonists of the peroxisome proliferator-activated receptor gamma (PPARg) signaling pathway - cell viability counter screen (AID 743194); further: nearly all actives have a fitted effect of over 55% in size
Outline: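 Viability was measured as CellTiter-Glo luminescence in GeneBLAzer PPARg UAS-bla HEK293H cells. These cells had been exposed 17 h at 37 C to compounds together with rosiglitazone at 50 nM final, with the beta-lactamase readout taken in the same wells.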

[6] = qHTS assay for small molecule agonists of the antioxidant response element (ARE) signaling pathway - cell viability counter screen (AID 743203; calls by dose curve; further: nearly all actives have a fitted effect of over 55% in size)
Outline: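 ARE-bla HepG2 cells were plated, rested 5 h at 37C/5% CO2, then exposed to compounds in DMSO for 16 h. Viability was read as CellTiter-Glo luminescence after 30 min at room temperature, in the same wells as the ARE screen.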

[7] = qHTS assay for small molecule activators of the heat shock response signaling pathway - cell viability counter screen (AID 743209); further: nearly all actives have a fitted effect of over 50% in size
Outline: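 HSE-bla HeLa cells plated overnight, then exposed to Tox21 compounds (23 nL in DMSO) for 5 h at 37 C. After the bla reporter read, CellTiter-Glo was added in the same wells and luminescence read after 30 min at room temperature.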

[8] = qHTS assay to identify small molecule agonists of the peroxisome proliferator-activated receptor delta (PPARd) signaling pathway - cell viability counter screen (AID 743211); further: nearly all actives have a fitted effect of over 55% in size
Outline: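 HEK293H PPARd-bla, 3000 cells/well; 5 h preincubation 37C/5% CO2; cpd in DMSO, 17 h 37C; B/G FRET substrate 2 h RT; CellTiter-Glo 30 min RT, luminescence.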

[9] = molecular target: Peroxisome proliferator-activated receptor delta (Homo sapiens) (UniProt Q03181); test: qHTS assay to identify small molecule agonists of the peroxisome proliferator-activated receptor delta (PPARd) signaling pathway (AID 743212; calls by dose curve)
Outline: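 HEK293H UAS-bla reporter cells, human PPARd system; compounds delivered in DMSO after 5 h plating, then at 37 C. Beta-lactamase FRET read, 2 h RT substrate step.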

[10] = qHTS assay to identify small molecule antagonists of the peroxisome proliferator-activated receptor delta (PPARd) signaling pathway - cell viability counter screen (AID 743213); further: nearly all actives have a fitted effect of over 50% in size
Outline: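 Cytotoxicity counter screen: CellTiter-Glo luminescence read 30 min after addition, in the same wells as the reporter assay. There, PPARd UAS-bla HEK293H cells (3000/well) were treated 17 h at 37 C with compound and 300 nM L165041.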

[11] = molecular target: Peroxisome proliferator-activated receptor delta (Homo sapiens) (UniProt Q03181); test: qHTS assay to identify small molecule antagonists of the peroxisome proliferator-activated receptor delta (PPARd) signaling pathway (AID 743215; active means well fitted inhibition curve with a large enough effect in the signal ratio in the repeat runs, not every such curve was filed as active; the % refers to the signal ratio;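 further: cells stimulated with agonist L165041 at 300 nM final during compound exposure; series mostly up to about 62 µM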)
Outline: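 PPARd-bla HEK293H cells (UAS-bla reporter) preincubated 5 h, then given compound plus 300 nM final L165041 agonist for 17 h at 37 C. Beta-lactamase activity read by LiveBLAzer B/G FRET substrate fluorescence after 2 h at room temperature.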

[12] = molecular target: Bile acid receptor (Homo sapiens) (UniProt Q96RI1); test: qHTS assay to identify small molecule antagonists of the farnesoid-X-receptor (FXR) signaling pathway (AID 743217; active means well fitted inhibition curve with a large enough effect in the signal ratio in the repeat runs, not every such curve was filed as active; the % refers to the signal ratio; further: potency means the concentration at half of the fitted maximal effect)
Outline: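 FXR-UAS-bla HEK 293T cells (beta-lactamase reporter) given compound plus chenodeoxycholic acid (50 uM final), 16 h at 37C. LiveBLAzer B/G FRET substrate added for 2 h at room temperature; fluorescence read.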

[13] = molecular target: Bile acid receptor (Homo sapiens) (UniProt Q96RI1); test: qHTS assay to identify small molecule agonists of the farnesoid-X-receptor (FXR) signaling pathway (AID 743220; active means well fitted activation curve with a large enough effect in the signal ratio in the repeat runs, not every such curve was filed as active; the % refers to the signal ratio)
Outline: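 Beta-lactamase reporter under UAS control in GeneBLAzer FXR HEK 293T cells (5000/well) measured with LiveBLAzer FRET substrate after 2 h at room temperature. Compound exposure lasted 16 h at 37C.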

[14] = molecular target: Peroxisome proliferator-activated receptor gamma (Homo sapiens) (UniProt P37231); test: qHTS assay to identify small molecule antagonists of the peroxisome proliferator-activated receptor gamma (PPARg) signaling pathway (AID 743191; calls by dose curve; further: nearly all actives have a fitted effect of over 30% in size; further: potency means the concentration at half of the fitted maximal effect)
Outline: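 Beta-lactamase reporter under UAS control in HEK293H PPARg-bla cells; compound treatment 17 h at 37C. Read-out: fluorescence intensity after 1 h room-temperature incubation with LiveBLAzer B/G FRET substrate.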

[15] = qHTS assay for small molecule activators of the heat shock response signaling pathway (AID 743210; active means well fitted activation curve with a large enough effect in the signal ratio in the repeat runs, with a control signal flat, not every such curve was filed as active; the % refers to the signal ratio;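 further: HeLa cells with beta-lactamase reporter driven by heat shock elements; series mostly up to about 63 µM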)
Outline: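 In HSE-bla HeLa cells, 5 h compound incubation (37 C) precedes addition of LiveBLAzer B/G substrate; after 2.5 h at room temperature, fluorescence intensity indicates reporter induction.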

[16] = qHTS assay to identify small molecule agonists of the farnesoid-X-receptor (FXR) signaling pathway - cell viability counter screen (AID 743218); further: nearly all actives have a fitted effect of over 45% in size
Outline: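 FXR-UAS-bla HEK 293T cells exposed to compounds for 16 h at 37C. Cytotoxicity read in the same wells by CellTiter-Glo luminescence after 30 min at room temperature, following the beta-lactamase FRET read.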

[17] = qHTS assay to identify small molecule antagonists of the farnesoid-X-receptor (FXR) signaling pathway - cell viability counter screen (AID 743221; active means well fitted cell-killing curve with a large enough effect in the repeat runs, not every such curve was filed as active; further: nearly all actives have a fitted effect of over 50% in size)
Outline: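 Luminescence from CellTiter-Glo measures cytotoxicity in GeneBLAzer FXR-UAS-bla HEK 293T cells. Cells were exposed to compounds with 50 uM chenodeoxycholic acid (final) for 16 h at 37 C, in wells also used for the reporter readout.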

[18] = molecular target: Vitamin D3 receptor (Homo sapiens) (UniProt P11473); test: qHTS assay to identify small molecule agonists of the vitamin D receptor (VDR) signaling pathway (AID 743222; calls by dose curve)
Outline: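 VDR-bla cells plated 4 h at 37 C, then exposed to compounds for 16 h at 37 C. Beta-lactamase reporter activity measured by fluorescence after 2 h room-temperature loading with LiveBLAzer B/G FRET substrate.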

[19] = molecular target: Vitamin D3 receptor (Homo sapiens) (UniProt P11473); test: qHTS assay to identify small molecule antagonists of the vitamin D receptor (VDR) signaling pathway (AID 743223; active means well fitted inhibition curve with a large enough effect in the signal ratio in the repeat runs, not every such curve was filed as active; the % refers to the signal ratio)
Outline: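 Antagonist mode uses 1alpha,25-dihydroxyvitamin D3 at 3 nM final as stimulus. VDR-bla cells receive compounds in DMSO, incubate 16 h at 37C, then a beta-lactamase FRET substrate for 2 h at room temperature before fluorescence measurement.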

[20] = qHTS assay for small molecule agonists of the antioxidant response element (ARE) signaling pathway (AID 743202; active means well fitted activation curve with a large enough effect in the signal ratio in the repeat runs, not every such curve was filed as active; the % refers to the signal ratio)
Outline: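 An ARE-responsive beta-lactamase gene stably integrated in HepG2 cells serves as reporter. After 5 h plating and 16 h compound incubation at 37 C, fluorescence of the B/G FRET substrate was measured.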

Chain of Aryl hydrocarbon receptor (Homo sapiens) (P35869 whole entry, looked up): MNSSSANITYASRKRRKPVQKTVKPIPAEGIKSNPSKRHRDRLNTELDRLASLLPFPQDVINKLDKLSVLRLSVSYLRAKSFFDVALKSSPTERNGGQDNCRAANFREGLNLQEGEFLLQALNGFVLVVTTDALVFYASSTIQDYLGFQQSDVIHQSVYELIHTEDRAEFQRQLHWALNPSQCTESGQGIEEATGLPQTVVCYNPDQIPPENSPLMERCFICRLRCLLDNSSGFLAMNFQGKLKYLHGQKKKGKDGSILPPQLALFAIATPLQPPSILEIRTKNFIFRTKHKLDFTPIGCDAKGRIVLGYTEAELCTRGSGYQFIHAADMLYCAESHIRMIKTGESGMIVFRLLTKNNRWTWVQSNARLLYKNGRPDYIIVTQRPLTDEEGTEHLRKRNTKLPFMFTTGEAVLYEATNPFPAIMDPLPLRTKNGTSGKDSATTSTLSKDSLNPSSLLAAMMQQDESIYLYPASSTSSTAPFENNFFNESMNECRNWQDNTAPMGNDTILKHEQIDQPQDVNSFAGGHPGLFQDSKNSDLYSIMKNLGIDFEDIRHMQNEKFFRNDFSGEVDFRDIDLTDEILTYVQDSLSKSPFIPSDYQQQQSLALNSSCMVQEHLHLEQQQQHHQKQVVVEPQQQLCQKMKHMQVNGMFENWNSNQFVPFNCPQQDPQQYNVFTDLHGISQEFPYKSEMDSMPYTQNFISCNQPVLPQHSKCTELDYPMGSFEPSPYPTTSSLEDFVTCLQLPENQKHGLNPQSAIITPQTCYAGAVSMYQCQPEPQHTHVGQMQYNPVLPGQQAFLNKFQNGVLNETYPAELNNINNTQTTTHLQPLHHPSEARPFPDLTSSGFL
Chain of Vitamin D3 receptor (Homo sapiens) (P11473 whole entry, looked up): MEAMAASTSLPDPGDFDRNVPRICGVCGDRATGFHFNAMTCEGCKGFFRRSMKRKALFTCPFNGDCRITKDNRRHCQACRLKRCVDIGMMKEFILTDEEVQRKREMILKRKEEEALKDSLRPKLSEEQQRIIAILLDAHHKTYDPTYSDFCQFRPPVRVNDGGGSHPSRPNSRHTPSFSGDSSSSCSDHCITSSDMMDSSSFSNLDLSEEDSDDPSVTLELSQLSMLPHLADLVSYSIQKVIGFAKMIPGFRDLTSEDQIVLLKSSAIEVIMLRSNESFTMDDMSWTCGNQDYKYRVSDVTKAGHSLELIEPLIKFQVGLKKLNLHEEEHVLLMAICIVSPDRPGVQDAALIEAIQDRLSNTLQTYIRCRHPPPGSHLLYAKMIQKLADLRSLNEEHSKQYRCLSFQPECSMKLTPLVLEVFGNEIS
Chain of Bile acid receptor (Homo sapiens) (Q96RI1 whole entry, looked up): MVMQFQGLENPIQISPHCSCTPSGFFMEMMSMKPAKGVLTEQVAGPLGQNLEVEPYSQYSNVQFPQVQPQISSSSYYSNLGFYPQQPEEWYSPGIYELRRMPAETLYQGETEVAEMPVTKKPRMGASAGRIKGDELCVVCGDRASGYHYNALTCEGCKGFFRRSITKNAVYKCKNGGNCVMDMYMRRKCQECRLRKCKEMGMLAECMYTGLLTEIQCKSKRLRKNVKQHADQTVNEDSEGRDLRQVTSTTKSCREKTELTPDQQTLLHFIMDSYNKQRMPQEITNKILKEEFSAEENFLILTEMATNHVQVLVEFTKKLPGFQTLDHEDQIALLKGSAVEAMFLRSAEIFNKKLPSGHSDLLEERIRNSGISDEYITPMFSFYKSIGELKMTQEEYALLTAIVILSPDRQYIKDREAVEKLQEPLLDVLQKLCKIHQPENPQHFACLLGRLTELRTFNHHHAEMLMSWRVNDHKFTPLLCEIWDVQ
Chain of Peroxisome proliferator-activated receptor delta (Homo sapiens) (Q03181 whole entry, looked up): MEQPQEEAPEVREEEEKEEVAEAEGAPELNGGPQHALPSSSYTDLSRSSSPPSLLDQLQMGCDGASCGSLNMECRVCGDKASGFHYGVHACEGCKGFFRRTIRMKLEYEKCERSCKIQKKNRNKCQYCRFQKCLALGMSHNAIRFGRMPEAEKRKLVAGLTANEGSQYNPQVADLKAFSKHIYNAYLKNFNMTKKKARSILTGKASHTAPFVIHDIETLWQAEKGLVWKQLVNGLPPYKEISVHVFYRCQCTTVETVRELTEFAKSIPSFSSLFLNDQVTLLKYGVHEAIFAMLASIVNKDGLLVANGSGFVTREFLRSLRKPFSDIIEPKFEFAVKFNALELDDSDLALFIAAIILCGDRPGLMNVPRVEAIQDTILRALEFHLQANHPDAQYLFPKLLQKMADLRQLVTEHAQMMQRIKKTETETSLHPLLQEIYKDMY
Chain of Peroxisome proliferator-activated receptor gamma (Homo sapiens) (P37231 whole entry, looked up): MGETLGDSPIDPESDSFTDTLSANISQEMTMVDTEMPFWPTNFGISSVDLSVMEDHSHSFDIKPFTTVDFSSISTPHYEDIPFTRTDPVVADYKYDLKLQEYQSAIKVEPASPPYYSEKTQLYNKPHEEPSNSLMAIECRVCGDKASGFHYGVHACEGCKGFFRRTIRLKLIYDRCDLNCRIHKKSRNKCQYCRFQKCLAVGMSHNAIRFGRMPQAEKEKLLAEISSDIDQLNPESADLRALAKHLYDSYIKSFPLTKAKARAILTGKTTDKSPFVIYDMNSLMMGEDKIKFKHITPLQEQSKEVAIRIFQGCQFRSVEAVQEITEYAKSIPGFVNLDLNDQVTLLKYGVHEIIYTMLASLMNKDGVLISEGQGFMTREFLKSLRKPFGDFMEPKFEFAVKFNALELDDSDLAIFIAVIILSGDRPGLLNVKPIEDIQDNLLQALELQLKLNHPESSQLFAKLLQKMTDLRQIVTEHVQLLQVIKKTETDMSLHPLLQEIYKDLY

SMILES | Potency [1] | Potency [2] | Potency [3] | Potency [4] | Potency [5] | Potency [6] | outcome [7] | Potency [8] | outcome [9] | Potency [10] | outcome [11] | Potency [12] | outcome [13] | Potency [14] | outcome [15] | Potency [16] | outcome [17] | outcome [18] | Potency [19] | Potency [20]
C[C@]12C[C@H](O)[C@H]3[C@@H](CCC4=CC(=O)CC[C@@]43C)[C@@H]1CC[C@@H]2C(=O)CO | inactive | inactive | inactive | inactive | inactive | inactive | inactive | inactive | inactive | inactive | inactive | inactive | inactive | – | – | – | – | – | – | –
O=c1c(-c2ccc(O)cc2)coc2cc(O)cc(O)c12 | inactive | inactive and 12.2 µM (active) | inactive | – | inactive | inactive | inactive | – | inactive | inactive | – | 38.9 µM (active) and 26.6 µM (active) | inactive | 48.1 µM (active) and 38.9 µM (active) | inactive | inactive | inactive | inactive | inactive | –
CCCCOCCOCCSC#N | inactive | inactive | inactive | inactive | inactive | inactive | inactive | inactive | inactive | inactive | inactive | – | – | – | – | inactive | – | inactive | inactive | –
C/C=C/c1ccc(O)c(OC)c1 | inactive | inactive | inactive | inactive | inactive | inactive | inactive | – | inactive | inactive | – | – | – | – | – | – | – | – | – | –
COc1cc2c(c(OC)c1OC)-c1ccc(OC)c(=O)cc1[C@@H](NC(C)=O)CC2 | inactive | inactive | inactive | – | inactive | inactive | inactive | – | – | inactive | – | – | inactive | inactive | inactive | – | inactive | inactive | – | –
Cc1c(N(C)CS(=O)(=O)O)c(=O)n(-c2ccccc2)n1C | inactive | inactive | inactive | – | inactive | inactive | inactive | – | inactive | inactive | inactive | – | – | inactive | inactive | – | inactive | inactive | inactive | –
OCCCc1ccccc1 | inactive | inactive | inactive | – | inactive | inactive | inactive | – | inactive | inactive | inactive | – | – | inactive | inactive | inactive | inactive | inactive | inactive | inactive
Oc1cccc(O)c1 | inactive | inactive | inactive | – | inactive | inactive | inactive | – | inactive | inactive | inactive | inactive | inactive | inactive | – | inactive | inactive | inactive | inactive | inactive
COCC(C)N (stereo not drawn) | inactive | inactive | inactive | – | inactive | inactive | inactive | – | inactive | inactive | inactive | inactive | inactive | inactive | inactive | inactive | – | inactive | inactive | inactive

From PubChem BioAssay (Tox21)
